# Only some compounds are listed: those with a hit (about 21% of all), similar ones and a draw of the others.
# CYP2C9 activ: activators of human CYP2C9; P11712; recombinant CYP2C9, luciferin-H conversion, luminescence; stronger effect = higher value; factor 1 = untreated enzyme, 0 = blocked; activation factor at 5 µM; 96,000 compounds, 1.4% hits;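 active = activation factor of 2 or more for CYP2C9 at a 5 µM dose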;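 also: 0 = sulfaphenazole-blocked wells and 1 = vehicle-only wells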
# Target sequence (P11712 whole entry, looked up): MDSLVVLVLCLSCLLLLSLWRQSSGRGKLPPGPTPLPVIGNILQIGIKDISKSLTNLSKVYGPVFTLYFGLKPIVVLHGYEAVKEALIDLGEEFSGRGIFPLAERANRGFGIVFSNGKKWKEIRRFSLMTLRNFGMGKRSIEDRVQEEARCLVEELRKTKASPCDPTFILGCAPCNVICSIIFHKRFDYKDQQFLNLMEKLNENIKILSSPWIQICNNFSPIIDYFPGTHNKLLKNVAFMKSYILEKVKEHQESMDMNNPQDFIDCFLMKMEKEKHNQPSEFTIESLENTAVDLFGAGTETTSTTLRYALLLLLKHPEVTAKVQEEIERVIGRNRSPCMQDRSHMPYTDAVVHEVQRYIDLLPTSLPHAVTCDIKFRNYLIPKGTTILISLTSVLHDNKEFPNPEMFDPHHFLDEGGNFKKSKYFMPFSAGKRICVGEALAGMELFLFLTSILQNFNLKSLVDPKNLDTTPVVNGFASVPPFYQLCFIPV
# MRP-1 activ: activators of MRP-1. AID 799. viability increase, % at 10 µM. 140,000 compounds, 0.61% hits. H69AR cells + doxorubicin, viability rescue, CellTiter-Glo;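 active = viability gain under doxorubicin at or above a set limit, the compound median plus 3 SD, cut at about 4.7% in these data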;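 also: MRP-1 overexpressing cells given doxorubicin 25 µM after compound pretreatment; 18-22 h compound pretreatment then 72 h with doxorubicin before readout; 0% = doxorubicin-only wells and 100% = vehicle-treated cells without doxorubicin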
# MRP reversal: compounds reversing MRP-mediated drug resistance; AID 602; differential viability (reversal), % at 10 µM; H69AR cells + 2 uM doxorubicin, CellTiter-Glo, 72 h; 85,000 compounds, 0.04% hits;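 active = viability drop by adding the cancer drug above about 55%, with treated viability meeting a 40% cutoff, limit read from the data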;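 also: viability without doxorubicin minus viability with 2 µM doxorubicin for each compound; larger differential means the compound sensitizes cells more to doxorubicin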
# CYP2C9 inhib: blocks human cytochrome P450 2C9; CYP2C9 Supersomes, luciferin-H conversion, luminescence; inhibition, % at 5 µM; 96,000 compounds, 20% hits;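 active = blocking of liver enzyme CYP2C9 beyond about 50% at 5 µM, limit read from the data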
# CYP2C19 act: activators of human cytochrome P450 2C19; P33261; recombinant CYP2C19, luciferin-H EGE luminescence; stronger effect = higher value; 0 = fully inhibited enzyme, 1 = untreated enzyme; activation factor at 5 µM; 96,000 tested, under 10 active; AID 1025;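 active = activation factor of at least 2 at 5 µM in the primary screen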;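 also: 0 = wells with 2.5 mM tranylcypromine and 1 = vehicle-only wells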
# CYP2C19 inhib: inhibitors of human CYP2C19; inhibition, % at 5 µM; CYP2C19 Supersomes, luciferin-H EGE luminescence, 30 min; 96,000 compounds, 21% hits; P33261; AID 778;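 active = CYP2C19 inhibition above a set limit at 5 µM in the primary screen, cut at about 50% in these data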;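 also: plate controls were negative control wells for no effect and 2.5 mM tranylcypromine positive control for full effect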
# * hit, by the source's call; x = no result shown.
SMILES,CYP2C9 activ,MRP-1 activ,MRP reversal,CYP2C9 inhib,CYP2C19 act,CYP2C19 inhib
CCOC(=O)c1nn(-c2ccc(F)cc2)c2c1CC/C2=C/c1ccccc1,x,-0.1,x,x,x,x
CC(=O)c1ccc(NC2OC(C)C(O)C(O)C2O)cc1 (stereo not drawn),1.1,-1.1,9.0,-6.3,1,-3.9
Cc1cc(NC(=O)CSc2nc3cc(Cl)ccc3s2)no1,1,-0.8,x,3.0,1,2.2
Cc1ccc(C(=O)Nc2cccnc2)cc1NC(=O)c1ccco1,0.5,0.5,-7.2,54.3*,1.1,-5.5
O=C1N=C(N2CCN(c3cccc4ccccc34)CC2)S/C1=C/c1cccs1,1.1,-2.1,x,-5.9,0.5,54.2*
Cc1occc1C(=O)N1CCN(c2ccccc2)CC1,x,2.8,x,x,x,x
CCOc1ccc(OCC)c(S(=O)(=O)N2CCCCC2)c1,0.6,-4.1,-7.1,39.5,0.2,80.9*
CCn1nnc(-c2ccccc2NC(=O)C(F)(F)F)n1,0.7,1.3,x,25.6,0.3,70.2*
Cn1c(=O)c2ccccc2n(Cc2ccccc2F)c1=O,0.8,-1.0,x,23.8,0.5,52.1*
COC(=O)c1cc2oc(C)cc2n1CC(=O)N(C)c1ccccc1,0.8,-1.1,-5.7,19.2,0.4,64.4*
Cc1cc(C)cc(-n2c(SCC(=O)NCc3ccco3)nc3ccccc3c2=O)c1,0.8,-1.1,-22.4,21.6,1,3.7
N/C(=N\OC(=O)Cc1cccs1)c1ccc(Br)cc1,x,1.3,x,x,x,x
CCOC(=O)N1CCC(NC(=O)Cn2ncn3c(cc4sc(CC)cc43)c2=O)CC1,x,x,2.0,x,x,x
CCOc1ccc(C(=O)NCC(=O)OC2CCOC2=O)cc1OCC (stereo not drawn),1.1,0.1,2.7,-6.9,1,-1.0
CC(=O)C(CC(=O)N1CCCc2ccccc21)C(=O)Nc1ccc(F)cc1 (stereo not drawn),0.7,-0.7,-5.0,33.0,0.3,71.3*
COc1ccc(N(C(=O)c2ccco2)S(=O)(=O)c2cc(OC)ccc2OC)cc1,0.3,-1.6,-24.5,72.5*,0.8,24.6
CCCn1nnc(NC(=O)COc2ccc(C3CCCCC3)cc2)n1,0.1,-0.7,16.1,89.3*,0.4,62.0*
COc1ccccc1NC(=O)C1=C(C)Nc2nc(-c3cccs3)nn2C1c1cccnc1 (stereo not drawn),0.6,-2.7,-26.4,42.9,0.8,15.9
O=C(NC(=O)c1ccccc1)NC1(C(F)(F)F)OCCO1,0.6,-0.5,x,41.5,0.2,75.6*
O=C1CCC(C(=O)OCC(=O)c2c[nH]c3ccccc23)=NN1,x,-2.5,x,x,x,x
COc1ccc(-c2nnc(SCC(=O)c3[nH]c(C)c(C(C)=O)c3C)o2)cc1,0.6,-2.8,-0.1,36.1,0.4,63.3*
CC1CN(c2oc(Cc3cccc4ccccc34)nc2C#N)CC(C)O1 (stereo not drawn),0.4,-2.8,6.4,59.7*,0.4,64.2*
CC1=CC(C)(C)N(S(=O)(=O)c2ccc(F)cc2)c2ccccc21,0.5,-2.3,-37.8,46.1,0.4,58.3*
COC(=O)c1ccc(C(=O)OC)c(NC(=O)CSc2cccc[n+]2[O-])c1,1,-6.6,-53.3,-2.8,1.1,-15.0
CCCc1cc(C(=O)N2CCN(c3ccccc3C)CC2)cs1,0.3,1.4,0.2,65.5*,0.3,69.2*
SMILES,CYP2C9 activ,MRP-1 activ,MRP reversal,CYP2C9 inhib,CYP2C19 act,CYP2C19 inhib
COc1ccc(CNc2nc3c(c(=O)n(Cc4ccc(F)cc4)c(=O)n3C)n2C)cc1,0.2,-0.8,36.7,81.1*,0.1,90.8*
CC(=O)Nc1ccccc1OCC(=O)c1cc(C)n(Cc2cccs2)c1C,0.7,-0.4,-7.3,32.4,0.2,80.5*
O=C(C/C=N/OCc1c(Cl)cccc1Cl)c1ccc(Cl)cc1,0.9,2.4,x,10.1,0.8,17.2
O=C(CN(Cc1ccco1)C(=O)CNS(=O)(=O)c1ccccc1)NCc1ccccc1,0.7,-0.7,-1.4,27.2,0.4,60.8*
COC(=O)c1cc(OC)c(OC)cc1NC(=O)Cn1nnc(-c2ccccc2Cl)n1,0.8,-2.7,-28.0,19.2,0.9,13.6
CCCn1nc(C(=O)NCc2ccccn2)c2ccccc2c1=O,0.5,-1.5,0.4,45.4,0.8,15.2
O=C1C2C3C=CC(C2C(=O)N1CCCO)C1C2C(=O)N(CCCO)C(=O)C2C31 (stereo not drawn),1.1,0.4,x,-5.6,1.1,-12.1
O=C(Nn1c(-c2ccccc2)nc2ccccc2c1=O)C1CCC1,0.9,-1.0,-3.2,8.6,0.9,13.3
O=C(c1cccc(Cl)c1)N1CCN(C(=O)c2ccccc2F)CC1,0.5,-0.8,18.3,54.5*,0.3,65.7*
CCc1ccc(Nc2oc(C)cc(=O)c2C(C)=O)cc1,0.9,1.2,2.8,11.6,1,3.1
CN(C)S(=O)(=O)c1ccc2oc(SCC(N)=O)nc2c1,1,1.3,x,-1.4,1.2,-16.7
COC(=O)CSc1nc2ccccc2o1,0.9,-3.2,-4.5,11.2,1,2.8
CC1CCN(S(=O)(=O)c2ccc(NC(=O)CSc3nnnn3C)cc2)CC1,1,-1.1,x,-0.6,1,-2.2
CCOC(=O)c1ccc(NS(=O)(=O)c2cc(C)ccc2OC)cc1,0.4,-0.2,x,57.9*,1.1,-5.4
CN1CCCCc2c1[nH]c1ccccc1c2=O,1.3,-4.0,0.1,-32.0,1,-0.1
Cc1ccc(NC(=O)C2CCCN(S(=O)(=O)c3ccc4c(c3)oc(=O)n4C)C2)nc1 (stereo not drawn),0.8,-3.3,-6.0,22.6,0.5,48.4
CCNS(=O)(=O)c1ccc2c(c1)n(C)c(=O)n2C,1,-0.7,20.0,-4.6,1,3.4
CCOC(=O)CC(=O)Nc1ccc(C)cc1,0.9,-1.2,-0.2,12.6,0.9,11.0
Cn1nnnc1SCc1cccc(CSc2nnnn2C)n1,1,-0.6,8.9,-2.0,0,97.6*
COc1cc(NC(=O)CSc2nc3ccccc3cc2C)c(C(=O)O)cc1OC,x,1.2,x,x,x,x
COc1ccc(NC(=O)C(=O)NCCO)cc1Cl,x,-0.1,x,x,x,x
C[C@@H](C(=O)NCCc1c[nH]c2ccccc12)[C@H]1C[C@]1(C)[C@H](NC(=O)OCc1ccccc1)c1ccccc1,x,-3.8,x,x,x,x
COC(=O)C1=C(C)N(CC2CCCO2)C(=O)/C1=C\c1ccc(O)cc1 (stereo not drawn),0.4,-4.3,x,62.7*,0.5,50.0*
CCn1c(SCC(=O)c2cc(OC)ccc2OC)nc2c1c(=O)n(C)c(=O)n2C,0.8,x,-9.2,24.9,0.9,11.3
O=C(CN1C(=O)c2ccccc2C1=O)NCc1ccccn1,1,0.4,-12.8,-2.7,1.1,-6.2
SMILES,CYP2C9 activ,MRP-1 activ,MRP reversal,CYP2C9 inhib,CYP2C19 act,CYP2C19 inhib
CCS(=O)(=O)N1CCC(C(=O)Nc2cccc(C(C)=O)c2)CC1,0.9,-0.4,-1.4,12.2,0.3,69.5*
COc1ccc(N2CSC3=C(C#N)C(c4ccc(OC)c(OC)c4)CC(=O)N3C2)c(OC)c1 (stereo not drawn),0.9,-3.1,15.6,13.7,1,-1.6
Cc1cnc(C(=O)OCC(=O)Nc2oc(-c3ccccc3)c(-c3ccccc3)c2C#N)cn1,0.4,-4.6,-17.6,62.2*,0.9,10.4
Cc1cc(C)n2ncc(C(=O)Nc3ccc4c(c3)OCO4)c2n1,0.3,-1.6,5.1,74.5*,0.6,36.8
O=C(NCc1cccnc1)c1cccc(S(=O)(=O)N2CCCCC2)c1,0.6,1.1,7.7,37.9,0.4,64.9*
CCCc1nnc(NC(=O)Cn2c(=O)oc3ccccc32)s1,0.5,-0.3,-4.5,54.1*,0.6,39.2
CC(=O)c1cccc(NC(=O)C23CC4CC(C2)CC(n2cncn2)(C4)C3)c1,x,-0.7,x,x,x,x

# Screening results deposited in PubChem BioAssay by several laboratories.
